Test results: PubChem BioAssay (Tox21)
Records with an inconclusive call do not appear. A number with no mark means an inactive call. Activity calls are given as the source filed them. The call rests on the fitted dose curve; in most records, active means well fitted activation curve with a large enough effect in the repeat runs; inconclusive means weak or mixed curves; inactive means flat fitted curve, though single readings scatter.

Experiment: A CellTox Green Cytotoxicity Assay to monitor cytotoxicity in HepG2 cells - 32 hour (AID 1224883); further: nearly all actives have a fitted effect of over 50% in size
Details: CellTox Green fluorescence; series mostly up to 76.8 µM; cytotoxicity increase: at the top concentration
Source text: National Center for Advancing Translational Sciences [NCATS]
NIH Chemical Genomics Center [NCGC]
U.S. Environmental Protection Agency [EPA]
National Institutes of Environmental Health Sciences [NIEHS]
National Toxicology Program [NTP]
Cell-based models are critical for drug discovery. Determining the natural cytotoxic effects resulting from test compounds is an essential research activity. A CellTox Green Cytotoxicity Assay to monitor cytotoxicity in real time of continues cell culture during 40 hours of the compound treatment was used to screen Tox21 10K library compounds in HepG2 cells. CellTox Green Cytotoxicity Assay is a nonlytic, homogeneous, biofluorescent method to measure cytotoxicity in cell culture after experimental manipulation. The assay system uses a proprietary asymmetric cyanine dye that is excluded from viable cells but preferentially stains the dead cell's DNA. […] Viable cells produce no appreciable increases in fluorescence. Therefore, the fluorescence signal produced by the binding interaction with dead cell DNA is proportional to cytotoxicity.
The mixture of HepG2 cell suspension and reagents were dispensed at 600cells/6 ul/well in 1536-well tissue culture treated black solid bottom plates using a Multidrop dispenser. After the assay plates were incubated at a 37 C/5% CO2 incubator for 5 hours, 23 nL of compounds dissolved in DMSO, positive and negative controls was transferred to the assay plate by a pintool work station. The plates were incubated at 37 C for 40 hours. The fluorescence intensity were measured at 0h, 8h, 16h, 24h, 32h and 40h time points using ViewLux plate reader during compound treatment.
On the % scale 0 is the no-effect control and ±100 the full control effect; potency means the concentration at half of the fitted maximal effect.

Structure (SMILES)	cytotoxicity increase	Potency
CC(C)=CC(=O)O	7.16%	–
C=C[Si](OC)(OC)OC	-8.56%	–
O=[N+]([O-])c1ccc(Oc2ccc([N+](=O)[O-])cc2)cc1	-6.12%	–
CN(C)CCOC(c1ccc(Cl)cc1)c1ccccn1 (stereo not given)	0.282% [at 35.3 µM]	–
CC(C)(O)c1ccccc1	-8.71%	–
C#CC(O)CCCCC (stereo not given)	-1.48%	–
CC1=CC(=O)CCC1	-0.642%	–
CC(CCO)CCCC(C)(C)O (stereo not given)	-9.26%	–
C=CCOc1nc(OCC=C)nc(OCC=C)n1	-2.91%	–
CCCCCCC(CCCCCCCCCCC(=O)OCC(COC(C)=O)OC(C)=O)OC(C)=O (stereo not given)	8.57% [at 35.3 µM]	–
c1ccc(CCCc2ccccn2)cc1	15.8%	–
C1CCCCCCCCCCC1	-10.5% [at 15.8 µM]	–
CCO[Si](C)(OCC)OCC	-7.04%	–
COc1cccc(OC)c1	-16.6%	–
NCC[C@H](O)C(=O)N[C@@H]1C[C@H](N)[C@@H](O[C@H]2O[C@H](CN)[C@@H](O)[C@H](O)[C@H]2O)[C@H](O)[C@H]1O[C@H]1O[C@H](CO)[C@@H](O)[C@H](N)[C@H]1O	-0.727% [at 0.29 µM]	–
CCCC(C)C(=O)O (stereo not given)	4.17%	–
CN(C)N=Nc1ccccc1	-4.79%	–
CC(C)(O)C(=O)c1ccc(OCCO)cc1	0.382%	–
CCCc1ccc(N)cc1	-5.9%	–
CCN1CCN(c2cc3c(cc2F)c(=O)c(C(=O)O)cn3C2CC2)CC1	-0.544% [at 35.3 µM]	–

Structure (SMILES)	cytotoxicity increase	Potency
C/C=C1\C(=O)C[C@H]2[C@@H]3CCC4=CC(=O)CC[C@]4(C)[C@H]3CC[C@]12C	0.51% [at 35.3 µM]	–
O=C(O)C(O)[C@H](O)[C@@H](O)[C@H](O)[C@H](O)CO (stereo not given in full)	-2.89%	–
CCCCNc1ccccc1	-8.38%	–
COc1ccc(NC(C)=O)cc1	-2.48%	–
CC(=O)O[C@H](CC(=O)[O-])C[N+](C)(C)C	-15.6%	–
CCN1CCCC(OC(=O)C(c2ccccc2)c2ccccc2)C1 (stereo not given)	1.14% [at 35.3 µM]	–
Cc1ncc(CSSCc2cnc(C)c(O)c2CO)c(CO)c1O	-17% [at 35.3 µM]	–
OC1OC[C@@H](O)[C@H](O)[C@H]1O (stereo not given in full)	-6.34%	–
CCC(=O)/C=C/c1ccc(OC)cc1	5.63%	–
Nc1ncnc2c1ncn2Cc1c(F)cccc1Cl	-8.24% [at 35.3 µM]	–
COc1cc(CCC(C)=O)ccc1O	8.59%	–
CC(C)CCCC(C)CCCC(C)CCCCC(C)CCCC(C)CCCC(C)C (stereo not given)	1.04% [at 35.3 µM]	–
C#CC(C)(O)CC(C)C (stereo not given)	-5.81%	–
c1cc(CN2CCCCC2)cc(OCCCNc2nc3ccccc3s2)c1	–	23.9 µM (active)
CCOC(=O)Nc1ccc2c(c1)N(C(=O)CCN1CCOCC1)c1ccccc1S2	0.228% [at 35.3 µM]	–
NS(=O)(=O)c1cc2c(cc1C(F)(F)F)NC(Cc1ccccc1)NS2(=O)=O (stereo not given)	-13.6% [at 35.3 µM]	–
O=C1CC2(CCCC2)CC(=O)N1	-9.41% [at 35.3 µM]	–
CCCCN(CCO)CCO	-6.74%	–
Nc1nc2c(ncn2CCC(CO)CO)c(=O)[nH]1	-12.9% [at 35.3 µM]	–
CNC(=O)c1c(I)c(NC(=O)CCCCC(=O)Nc2c(I)c(C(=O)O)c(I)c(C(=O)NC)c2I)c(I)c(C(=O)O)c1I	-31% [at 35.3 µM]	–
